According to PubChem BioAssay:

Test: probe aWnt5a binding to arrayed compounds – biochemical, biotinylated probe, 635/667 nm fluorescence, primary screen (AID 1113);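 further: score merges 667 nm fluorescence intensity with signal-to-noise per printed feature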
Conditions: small-molecule microarray, higher = more signal

Q: With C=CCN1C(=O)[C@@]2(O[C@@H](CCO)[C@H]([Si](C)(C)c3ccc(OC)cc3)[C@H]2C)c2cc(NC(C)=O)ccc21 as the compound, how does the composite z-score read?
A: 0.0136

Q: Which composite z-score does the source give for O=C1O[C@@H](c2ccccc2)[C@@H](c2ccccc2)N2[C@@H](c3ccc(O)cc3)[C@]3(C(=O)Nc4ccc(C#CCCO)cc43)[C@@H](C(=O)N3CCCCCCC3)[C@H]12 here?
A: 0.861

Q: Which composite z-score does the source give for NC(=O)[C@]1(Cc2ccccc2)N=C(c2ccc(OCCCO)cc2)O[C@@H]1c1ccccc1 here?
A: -0.0398

Q: For O=C1O[C@H](c2ccccc2)[C@H](c2ccccc2)N2[C@H]1[C@@H](C(=O)NC[C@H](O)c1ccccc1)[C@]1(C(=O)Nc3ccc(C#CC4=CCCCC4)cc31)[C@H]2c1ccc(O)cc1, which composite z-score is on record?
A: -0.0403

Q: Which composite z-score does the source give for C=C[C@H](C)[C@H](O)c1ccc(OCCO)cc1 here?
A: -0.139

Q: With O=S(=O)(NCCCO)c1ccc(Br)cc1 as the compound, how does the composite z-score read?
A: 0.0251

Q: For O=C1c2ccccc2[C@](Cc2ccccc2I)(C(=O)O)[C@H](c2ccc(CO)cc2)N1Cc1ccccc1C(F)(F)F, which composite z-score is on record?
A: -0.0006

Q: For CCOC(=O)C1=C[C@@H](C(C)(C)C)N(S(=O)(=O)c2ccc(C)cc2)[C@H]1c1ccc(Cl)c(Cl)c1, which composite z-score is on record?
A: -0.154

Q: Which composite z-score does the source give for COCC1=C([C@H](O)CCc2ccccc2)[C@H](CO)[C@@H]2C(=O)N(Cc3ccccc3)C(=O)[C@@H]2C1 here?
A: -0.0194

Q: Which composite z-score does the source give for C[N+](C)(C)CCCC[C@@H]1NC(=O)[C@H]2C[C@@H](C(=O)O)[C@@H](c3cccc(OCCO)c3)N2C1=O here?
A: 1.18

Q: Which composite z-score does the source give for COc1ccc([Si](C)(C)[C@H]2[C@H](CC(=O)N3CCC[C@H]3CO)O[C@@]3(C(=O)N(Cc4cccc(N5CCC5=O)c4)c4ccccc43)[C@@H]2C)cc1 here?
A: -0.0203

Q: With C=CCNC(=O)[C@H]1[C@@H]2C(=O)O[C@@H](c3ccccc3)[C@@H](c3ccccc3)N2[C@@H](c2ccc(OCCO)cc2)[C@]12C(=O)N(C(=O)OCCOC)c1ccc(C#CC3(O)CCCCCC3)cc12 as the compound, how does the composite z-score read?
A: 0.0342

Q: For CCCCN1CC=CC23O[C@@H]4C=CCCOC(=O)C4[C@H]2C(=O)N(CCCO)[C@@H]3C1=O (stereo partly specified), which composite z-score is on record?
A: -0.196

Q: Which composite z-score does the source give for O=C(N1CCCCC1)[C@]1(CCS(=O)(=O)c2ccccc2)N=C(c2ccc(OCCCO)cc2)O[C@@H]1c1ccccc1 here?
A: 0.055

Q: With O=C1c2ccccc2[C@@]2(Cc3ccccc3N(Cc3ccccc3)C2=O)[C@H](c2ccc(CO)cc2)N1Cc1ccccc1C(F)(F)F as the compound, how does the composite z-score read?
A: -0.157

Q: Which composite z-score does the source give for CC(C)C(=C=CC[C@H](O)c1ccccc1OCCO)CCO here?
A: -0.0643

Q: For C=CCC(OC(C)=O)[C@@H]1[C@@H](N(Cc2cc3ccccc3o2)C(=O)c2ccc(C)cc2)c2cc(OCCCO)ccc2N1C(=O)c1ccc(-c2ccccc2)cc1 (stereo partly specified), which composite z-score is on record?
A: -0.0529

Q: With CC(C)(C)OC(=O)CC[C@@]1(C(=O)NCC(O)CO)N=C(c2ccc(OCCCO)cc2)O[C@@H]1c1ccccc1 (stereo partly specified) as the compound, how does the composite z-score read?
A: -0.0685

Q: Which composite z-score does the source give for CCOC(=O)C1=CC[C@@H](c2cccc(Cl)c2)N(S(=O)(=O)c2ccc(C)cc2)[C@H]1c1ccc(C#N)cc1 here?
A: 0.0266

Q: With COC(=O)[C@@]1(Cc2ccc(OC)cc2)[C@H]2c3cc(C(=O)N(C)C)n(Cc4ccc(OC)c(OC)c4)c3C[C@H]2CN1C(=O)c1ccccc1 as the compound, how does the composite z-score read?
A: 0.294

Q: With OCCCc1cc[n+](Cc2cccc(OC(F)(F)F)c2)cc1 as the compound, how does the composite z-score read?
A: -0.0758

Q: For O=C1O[C@@H](c2ccccc2)[C@@H](c2ccccc2)N2[C@@H](c3ccc(O)cc3)[C@]3(C(=O)Nc4ccccc43)[C@@H](C(=O)N3CCCCCCC3)[C@H]12, which composite z-score is on record?
A: 1.37

Q: Which composite z-score does the source give for COCCCNC(=O)[C@@]1(C)c2ccccc2C(=O)N(Cc2ccccc2)[C@H]1c1ccc(CO)cc1 here?
A: -0.124

Q: For COc1ccc([Si](C)(C)[C@H]2[C@H](CCO)O[C@@]3(C(=O)N(Cc4ccccc4)c4ccc(N5C(=O)COc6ccccc65)cc43)[C@@H]2C)cc1, which composite z-score is on record?
A: -0.136

Q: Which composite z-score does the source give for C=C(C)[C@@H]1CC=C(C(O)C2C=CC3C(=O)N(Cc4ccccc4)C(=O)C3N2n2cnnc2)CC1 (stereo partly specified) here?
A: 0.0077

Q: Which composite z-score does the source give for C=C(CCCC)C(=O)CC[C@H](OC(=O)c1ccccc1-c1ccccc1C(=O)O)c1ccc(CO)o1 here?
A: -0.0458

Q: Which composite z-score does the source give for O=C1C2C=CC(C(O)C3CC=CCC3)N(n3cnnc3)C2C(=O)N1Cc1ccccc1 (stereo unspecified) here?
A: -0.154

Q: For C=CCC(OC(C)=O)[C@@H]1[C@@H](N(Cc2cc3ccccc3o2)C(=O)c2ccc(-c3ccccc3)cc2)c2cc(OCCCO)ccc2N1C(=O)Cc1ccc2ccccc2c1 (stereo partly specified), which composite z-score is on record?
A: -0.0704

Q: With O=[N+]([O-])c1ccc(C[n+]2ccc(CCCO)cc2)o1 as the compound, how does the composite z-score read?
A: -0.0364

Q: Which composite z-score does the source give for CC(c1ccccc1)C(O)C1C=CC2C(=O)N(Cc3ccccc3)C(=O)C2N1n1cnnc1 (stereo unspecified) here?
A: 0.0657

Q: With O=C1C2C=CC(C(O)c3cccc4ccccc34)N(n3cnnc3)C2C(=O)N1Cc1ccccc1 (stereo unspecified) as the compound, how does the composite z-score read?
A: 1.06

Q: For O=C1C2C=CC(C(O)c3ccc(B(O)O)cc3)N(Nc3ccc([N+](=O)[O-])cc3)C2C(=O)N1c1ccccc1 (stereo unspecified), which composite z-score is on record?
A: -0.0107

Q: For COCCOC(=O)N1C(=O)[C@@]2(c3ccccc31)[C@H](c1ccc(O)cc1)N1[C@H](c3ccccc3)[C@H](c3ccccc3)OC(=O)[C@H]1[C@@H]2C(N)=O, which composite z-score is on record?
A: -0.0256

Q: For O=C1C2C=CC(C(O)CCc3ccccc3)N(Nc3ccccc3)C2C(=O)N1c1ccccc1 (stereo unspecified), which composite z-score is on record?
A: 0.0797

Q: With COc1ccc([Si](C)(C)[C@H]2[C@H](CC(=O)N3CCC[C@H]3CO)O[C@@]3(C(=O)N(c4ccccc4)c4ccccc43)[C@@H]2C)cc1 as the compound, how does the composite z-score read?
A: -0.156

Q: With CCCNC(=O)[C@@]1(C)c2ccccc2C(=O)N(Cc2ccc(OC(F)(F)F)cc2)[C@H]1c1ccc(CO)cc1 as the compound, how does the composite z-score read?
A: -0.0685
